Measurements: article PMC4336329 (PLoS ONE, 2015)
In all, about 310,000 compounds went through this assay and about 14,000 (4.5%) showed an effect of 50% or more. The effect is printed as a negative number. Many of the other results were omitted from the sample, so strong results are more common in it than they were.

molecular target: human ether-à-go-go-related gene (hERG) potassium channel (human, UniProt Q12809); assay: primary screen, population patch clamp on CHO cells stably expressing hERG; higher = less effect of the substance
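Note: peak tail current of the secondary pulse compared with the same well before compound.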

human ether-à-go-go-related gene (hERG) potassium channel, sequence (Q12809 whole entry, looked up): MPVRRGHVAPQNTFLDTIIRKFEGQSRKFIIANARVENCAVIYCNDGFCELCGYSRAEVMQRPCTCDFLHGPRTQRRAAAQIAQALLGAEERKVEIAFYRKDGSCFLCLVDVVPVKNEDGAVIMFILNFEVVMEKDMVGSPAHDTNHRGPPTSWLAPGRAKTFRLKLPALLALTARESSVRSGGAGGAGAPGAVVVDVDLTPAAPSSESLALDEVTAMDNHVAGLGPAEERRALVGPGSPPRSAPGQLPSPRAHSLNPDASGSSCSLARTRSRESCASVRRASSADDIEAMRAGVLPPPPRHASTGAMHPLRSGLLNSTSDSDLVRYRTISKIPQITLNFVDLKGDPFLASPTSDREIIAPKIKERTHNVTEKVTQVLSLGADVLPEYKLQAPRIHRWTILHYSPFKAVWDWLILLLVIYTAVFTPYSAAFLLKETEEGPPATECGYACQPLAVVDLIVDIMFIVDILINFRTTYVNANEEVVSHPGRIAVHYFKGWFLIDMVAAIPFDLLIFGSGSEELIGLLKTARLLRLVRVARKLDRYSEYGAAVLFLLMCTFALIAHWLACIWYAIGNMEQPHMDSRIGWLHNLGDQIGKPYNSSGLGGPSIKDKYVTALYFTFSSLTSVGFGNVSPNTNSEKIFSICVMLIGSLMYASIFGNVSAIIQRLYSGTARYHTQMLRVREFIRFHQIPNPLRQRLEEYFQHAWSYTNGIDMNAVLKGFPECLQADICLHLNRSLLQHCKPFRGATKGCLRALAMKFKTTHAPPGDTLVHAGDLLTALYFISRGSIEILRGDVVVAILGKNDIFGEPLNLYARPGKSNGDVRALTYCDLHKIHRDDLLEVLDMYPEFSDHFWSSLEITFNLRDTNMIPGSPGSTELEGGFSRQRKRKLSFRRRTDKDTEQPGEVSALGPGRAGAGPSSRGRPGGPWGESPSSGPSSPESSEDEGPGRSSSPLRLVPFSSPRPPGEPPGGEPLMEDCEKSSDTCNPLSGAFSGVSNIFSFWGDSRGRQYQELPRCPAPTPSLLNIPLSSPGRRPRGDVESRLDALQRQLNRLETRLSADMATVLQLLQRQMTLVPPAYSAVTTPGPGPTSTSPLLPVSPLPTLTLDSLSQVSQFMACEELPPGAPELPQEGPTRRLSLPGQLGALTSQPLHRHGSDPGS

Going from `Cn1c(COc2ccccc2)nnc1SCc1nc2ccccc2[nH]1` to `O=C(CSc1ccc(-c2cccs2)nn1)NCc1ccccc1Cl`, the “hERG current change (%, negative = inhibition) at 10uM” value falls from -9.92% to -28.7%.

Compared with `CCOc1ncccc1C(=O)NC(C)CCc1ccccc1` (centres unmarked), `O=C(NCc1csc(-c2ccccc2)n1)c1ccco1` is lower in “hERG current change (%, negative = inhibition) at 10uM” value: -6.92% for the first, -40% for the second.

Compared with `COc1ccc(OC)c(/C=C2\S/C(=N/NC(=O)c3ccc4ccccc4c3)NC2=O)c1`, `COc1ccccc1NS(=O)(=O)c1cccc(C(=O)NN=C2CCCC2)c1` is lower in “hERG current change (%, negative = inhibition) at 10uM” value: 16.5% for the first, 0.33% for the second.

First: COc1cccc(CNS(=O)(=O)c2ccc3c(c2)CC(C)N3C(=O)C2CC2)c1 (centres unmarked)
Second: COc1cccc(/C(C)=N/Nc2ncc(Cl)cc2Cl)c1
The “hERG current change (%, negative = inhibition) at 10uM” value of the first is higher: 18.5% for the first, -10.3% for the second.

Going from `Cc1ccc(-c2nc(CNC(=O)c3ccco3)cs2)cc1` to `Cc1cccc(-c2nc(CNC(=O)c3ccco3)cs2)c1`, the “hERG current change (%, negative = inhibition) at 10uM” value falls from -13.6% to -57.9%.

Going from `COc1ccc(CNC(=O)[C@@H](NC(=O)C2CCN(C(=O)[C@@H]3CCCN3C(=O)OC(C)(C)C)CC2)C(C)C)cc1` to `COc1ccc(CN(C)C(=O)Cc2ccc(OC)c(S(=O)(=O)N3CCOCC3)c2)cc1`, the “hERG current change (%, negative = inhibition) at 10uM” value falls from -9.4% to -20.4%.

Going from `CCOc1ccc(CCNC(=O)CN(C)S(=O)(=O)c2cccc3nsnc23)cc1OCC` to `COc1ccc(S(=O)(=O)N(CCCN2CCOCC2)Cc2ccc(OC)c(OC)c2)cc1`, the “hERG current change (%, negative = inhibition) at 10uM” value falls from -9.79% to -39.9%.

Compared with `O=C(O)C(=O)O.O=[N+]([O-])c1ccc(S(=O)(=O)N(CCCN2CCOCC2)Cc2cccs2)cc1`, `O=C(O)C(=O)O.O=S(=O)(c1ccc(Cl)cc1)N(CCCN1CCOCC1)Cc1cccs1` is higher in “hERG current change (%, negative = inhibition) at 10uM” value: -70.6% for the first, -63.7% for the second.

Going from `CC(=O)Nc1ccc(S(=O)(=O)N(CCCN2CCOCC2)Cc2cccs2)cc1.O=C(O)C(=O)O` to `CC(C)(C)c1ccc(S(=O)(=O)N(CCCN2CCOCC2)Cc2cccs2)cc1.O=C(O)C(=O)O`, the “hERG current change (%, negative = inhibition) at 10uM” value falls from -20.9% to -33.4%.

Compared with `COc1ccc(S(=O)(=O)N(CCCN2CCOCC2)Cc2cccc3ccccc23)cc1`, `COc1ccccc1C1/C(=C(\O)c2ccc3c(c2)OCCO3)C(=O)C(=O)N1Cc1cccnc1` (centres unmarked) is higher in “hERG current change (%, negative = inhibition) at 10uM” value: -48.6% for the first, 18.9% for the second.

Going from `O=C(Nc1ccc(N2CCCCC2)cc1)c1cccnc1Cl` to `CCOC(=O)C1CCCN(S(=O)(=O)c2cccc3cccnc23)C1` (centres unmarked), the “hERG current change (%, negative = inhibition) at 10uM” value falls from 13.4% to -14.9%.

First: CCOC(=O)C1CCCN(C(=O)c2cc(CN3C(=O)c4ccccc4C3=O)ccc2OC)C1 (centres unmarked)
Second: CCOC(=O)CNC(=O)c1cnc(Nc2ccccc2OC)c2ccccc12
The “hERG current change (%, negative = inhibition) at 10uM” value of the first is lower: -9.55% for the first, 5.33% for the second.

Going from `C=CCc1cccc(/C=N/NC(=O)c2ccccc2OC)c1O` to `C=CCc1cccc(/C=N/NC(=O)c2ccccc2Br)c1O`, the “hERG current change (%, negative = inhibition) at 10uM” value falls from 14.1% to -50.2%.

Compared with `C=CCc1cccc(/C=N/NC(=O)CNc2ccccc2)c1O`, `C/C(=N\Nc1ccccn1)c1ccc(C#N)cc1` is lower in “hERG current change (%, negative = inhibition) at 10uM” value: -2.16% for the first, -19.3% for the second.

Going from `O=C(C1=C(O)C(=O)N(CCCn2ccnc2)C1c1ccc(F)cc1)c1ccco1` (centres unmarked) to `Cc1noc(C)c1COc1ccc(C(=O)N2CCN(c3ccccc3O)CC2)cc1`, the “hERG current change (%, negative = inhibition) at 10uM” value falls from 15.8% to -14.4%.

Going from `C/C(=N\Nc1ccccn1)c1ccc(OC(F)F)cc1` to `C/C(=N\Nc1ccccn1)c1ccc(C(C)C)cc1`, the “hERG current change (%, negative = inhibition) at 10uM” value rises from -71.3% to 23.7%.

Compared with `C/C(=N\Nc1ncc(Cl)cc1Cl)c1ccc(OC(F)F)cc1`, `C/C(=N\Nc1ncc(Cl)cc1Cl)c1ccc(C#N)cc1` is higher in “hERG current change (%, negative = inhibition) at 10uM” value: -50.2% for the first, -4.88% for the second.

Compared with `Cc1noc(C)c1COc1ccc(C(=O)N2CCN(c3ccccn3)CC2)cc1`, `Cc1noc(C)c1COc1ccc(C(=O)N2CCN(c3ccccc3F)CC2)cc1` is lower in “hERG current change (%, negative = inhibition) at 10uM” value: -31.8% for the first, -55% for the second.

Going from `Cc1cccc(N2CCN(C(=O)CSCc3c(C)noc3C)CC2)c1C` to `Cc1noc(C)c1CSCC(=O)N1CCN(c2ccc(F)cc2)CC1`, the “hERG current change (%, negative = inhibition) at 10uM” value falls from -14.9% to -38.1%.

First: COc1cc(C(=O)N2CCN(S(=O)(=O)c3ccc(C)cc3)CC2)ccc1OCc1c(C)noc1C
Second: COc1cc(C(=O)N2CCN(c3ccc([N+](=O)[O-])cc3)CC2)ccc1OCc1c(C)noc1C
The “hERG current change (%, negative = inhibition) at 10uM” value of the first is higher: -21% for the first, -60.2% for the second.

First: Cc1noc(C)c1CSCC(=O)N1CCN(c2ccc([N+](=O)[O-])cc2)CC1
Second: COc1ccc(N2CCN(C(=O)c3ccc(OCc4c(C)noc4C)c(OC)c3)CC2)cc1
The “hERG current change (%, negative = inhibition) at 10uM” value of the first is lower: -76.8% for the first, 6.01% for the second.

First: CCOC(=O)[C@@H]1[C@H]2COc3ccc(Br)cc3[C@H]2N2C(=O)N(c3ccc(Br)cc3)C(=O)[C@]12C
Second: Cc1nnc(SCc2ccc(Cl)cc2)n1CC1CCCO1 (centres unmarked)
The “hERG current change (%, negative = inhibition) at 10uM” value of the first is higher: 7.88% for the first, -3.26% for the second.
